Test results taken from PubChem BioAssay AID1159580 (chemical genetic matrix, 2015).
“And” between values parts separate entries of the source, which are not always exact repeats. Equal values may be shown once. Among all 5,500 compounds or so, about 2,000 (36%) were called active. About 18% were inconclusive and are not listed. Cut-off read from the data, not from the text of the source: active = normalized growth mostly below about 0.91 (no sharp cut-off); inconclusive = no clear call, values can overlap the other calls; inactive = mostly above about 0.92. The list shows a part of the results.

Experiment: chemical genetic growth profiling, strain panel (AID 1159580);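 note: tested at 20 µM; growth read once vehicle control cultures reached saturation at 30 °C; 1 = growth at the plate median or of vehicle wells; lower values mean less growth of the strain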
Settings: S. cerevisiae deletion strains, growth OD

Measured: normalized growth

Cc1ccc(-c2cc(C(F)(F)F)nn2-c2ccc(S(N)(=O)=O)cc2)cc1
inactive: locus YAL013W, strain DEP1, active compounds read low 1 | locus YAL021C, strain ccr4, active compounds read low 1 | locus YAL026C, strain drs2, active compounds read low 1.03 | locus YAL030W, strain snc1, active compounds read low 1.03 | locus YBL061C, strain skt5, active compounds read low 1.02 | locus YBR009C, strain hhf1, active compounds read low 1.03 | locus YBR021W, strain FUR4, active compounds read low 1 | locus YBR023C, strain chs3, active compounds read low 1.02 | locus YBR171W, strain sec66, active compounds read low 1.05 | locus YBR229C, strain ROT2, active compounds read low 0.992 | locus YBR231C, strain swc5, active compounds read low 1.05 | locus YBR279W, strain paf1, active compounds read low 1.02 | locus YCL011C, strain gbp2, active compounds read low 1.03 | locus YCL016C, strain dcc1, active compounds read low 1.03 | locus YCL029C, strain bik1, active compounds read low 1.04 | locus YCL061C, strain MRC1, active compounds read low 1.02 | locus YCL069W, strain vba3, active compounds read low 1.03 | locus YCR088W, strain abp1, active compounds read low 1.02 | locus YDL005C, strain med2, active compounds read low 1.03 | locus YDL035C, strain GPR1, active compounds read low 0.979 | locus YDL040C, strain nat1, active compounds read low 1.03 | locus YDL074C, strain BRE1, active compounds read low 0.975 | locus YDL101C, strain DUN1, active compounds read low 1.02 | locus YDL134C, strain PPH21, active compounds read low 0.999 | locus YDL185W, strain tfp1, active compounds read low 1.02 | locus YDL192W, strain arf1, active compounds read low 0.998 | locus YDR001C, strain nth1, active compounds read low 1.02 | locus YDR069C, strain doa4, active compounds read low 1.02 | locus YDR101C, strain arx1, active compounds read low 1.01 | locus YDR137W, strain rgp1, active compounds read low 1.02 | locus YDR150W, strain NUM1, active compounds read low 1 | locus YDR159W, strain sac3, active compounds read low 1.02 | locus YDR162C, strain NBP2, active compounds read low 0.988 | locus YDR195W, strain ref2 1.05 | locus YDR297W, strain sur2, active compounds read low 1.02 | locus YDR318W, strain mcm21, active compounds read low 1.02 | locus YDR334W, strain swr1, active compounds read low 1.04 | locus YDR335W, strain msn5, active compounds read low 1.03 | locus YDR388W, active compounds read low 1.01 | locus YDR392W, strain spt3, active compounds read low 1.03 | locus YDR502C, strain sam2, active compounds read low 1 | locus YEL003W, strain gim4, active compounds read low 1.03 | locus YEL037C, strain rad23, active compounds read low 1.03 | locus YEL061C, strain CIN8 (second series), active compounds read low 1.04 | locus YEL061C, strain CIN8, active compounds read low 0.994 | locus YER015W, strain faa2, active compounds read low 1.03 | locus YER016W, strain bim1, active compounds read low 1.03 | locus YER110C, active compounds read low 1.02 | locus YER111C, strain swi4, active compounds read low 1.05 | locus YER155C, strain BEM2 (second series), active compounds read low 1.04 | locus YER155C, strain BEM2, active compounds read low 1.01 | locus YER167W, strain BCK2, active compounds read low 0.998 | locus YFR010W, strain ubp6, active compounds read low 1.04 | locus YGL078C, strain dbp3, active compounds read low 0.996 | locus YGL086W, strain mad1, active compounds read low 0.991 | locus YGL167C, strain pmr1, active compounds read low 1.04 | locus YGL173C, strain kem1, active compounds read low 1.01 | locus YGL227W, strain vid30, active compounds read low 1.04 | locus YGL240W, strain doc1, active compounds read low 1.04 | locus YGL248W, strain PDE1, active compounds read low 0.996 | locus YGL253W, strain hxk2, active compounds read low 1.02 | locus YGR078C, strain PAC10, active compounds read low 1.01 | locus YGR135W, strain pre9, active compounds read low 1.02 | locus YGR229C, strain SMI1, active compounds read low 0.998 | locus YGR252W, strain gcn5, active compounds read low 0.962 | locus YHR013C, strain ard1, active compounds read low 1.06 | locus YHR027C, strain rpn1, active compounds read low 1.03 | locus YHR030C, strain SLT2, active compounds read low 1.01 and 0.968 | locus YHR079C, strain IRE1 (second series), active compounds read low 1.02 | locus YHR079C, strain IRE1, active compounds read low 0.963 | locus YHR094C, strain hxt1, active compounds read low 1.01 | locus YHR129C, strain ARP1, active compounds read low 1 | locus YHR142W, strain chs7, active compounds read low 1.03 | locus YHR200W, strain rpn10, active compounds read low 1.01 | locus YIL066C, strain RNR3, active compounds read low 0.994 | locus YIL073C, strain SPO22, active compounds read low 0.994 | locus YIL125W, strain kgd1, active compounds read low 1.01 | locus YIR030C, strain dcg1, active compounds read low 1.01 | locus YJL092W, strain hpr5, active compounds read low 1.02 | locus YJL095W, strain BCK1 (second series), active compounds read low 1.02 | locus YJL095W, strain BCK1, active compounds read low 1.04 and 0.974 | locus YJL115W, strain asf1, active compounds read low 1.03 | locus YJL129C, strain trk1, active compounds read low 1.06 | locus YJL134W, strain LCB3, active compounds read low 1 | locus YJL154C, strain vps35, active compounds read low 1.02 | locus YJL164C, strain tpk1, active compounds read low 1.03 | locus YJL166W, strain qcr8, active compounds read low 1.01 | locus YJL168C, strain set2, active compounds read low 1.02 | locus YJL187C, strain SWE1 (second series), active compounds read low 1.03 | locus YJL187C, strain SWE1, active compounds read low 1.02 | locus YJR043C, strain POL32, active compounds read low 1.01 | locus YJR066W, strain TOR1, active compounds read low 0.974
